Read-out in experiment [1]: Interleukin-8 (IL8), CXCL8 (gene 3576)
The experiment in a line: BSK_CASM3C_IL8: BioMAP Diversity Plus: CASM3C Assay for Interleukin-8 (IL8) Biomarker Activity (AID 2283042).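 Also: IL-8 protein level quantified by ELISA.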 The following applies: primary human coronary artery smooth muscle cells; actives raise or lower the signal.

Read-out in experiment [2]: Human Leukocyte Antigen - DR isotype (HLADR), HLA-DRA (gene 3122)
The experiment in a line: BSK_CASM3C_HLADR: BioMAP Diversity Plus: CASM3C Assay for Human Leukocyte Antigen - DR isotype (HLADR) Biomarker Activity (AID 2283043).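 Also: cell-surface HLA-DR protein level quantified by ELISA.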 The following applies: primary human coronary artery smooth muscle cells; actives raise or lower the signal.

Read-out in experiment [3]: Macrophage colony-stimulating factor (MCSF), CSF1 (gene 1435)
Nature of the experiment: BSK_CASM3C_MCSF: BioMAP Diversity Plus: CASM3C Assay for Macrophage colony-stimulating factor (MCSF) Biomarker Activity (AID 2283044).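 Also: M-CSF protein amount quantified by ELISA after 24 h exposure.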 The note with it: primary human coronary artery smooth muscle cells; actives raise or lower the signal.

Read-out in experiment [4]: Low-density lipoprotein receptor (LDLR), LDLR (gene 3949)
The experiment in a line: BSK_CASM3C_LDLR: BioMAP Diversity Plus: CASM3C Assay for Low-density lipoprotein receptor (LDLR) Biomarker Activity (AID 2283045).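 Also: LDLR protein level on the cell surface quantified by ELISA.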 The note with it: primary human coronary artery smooth muscle cells; actives raise or lower the signal.

Read-out in experiment [5]: Monocyte Chemoattractant Protein-1 (MCP1), CCL2 (gene 6347)
The experiment in a line: BSK_CASM3C_MCP1: BioMAP Diversity Plus: CASM3C Assay for Monocyte Chemoattractant Protein-1 (MCP1) Biomarker Activity (AID 2283046).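 Also: MCP-1 level quantified by ELISA 24 h after dosing.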 The note with it: primary human coronary artery smooth muscle cells; actives raise or lower the signal.

A short description of experiment [6]: BSK_CASM3C_Proliferation: Cell Proliferation Assessment in the BioMAP Diversity Plus: CASM3C Assay (AID 2283047).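 Also: sulforhodamine B total protein stain as relative cell number at 560 nm; sub-confluent cells exposed 48 h before staining; fitted both ways against DMSO so gain or loss of cell number.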 The following applies: primary human coronary artery smooth muscle cells.
Read-out in experiment [7]: Monokine induced gamma interferon (MIG), CXCL9 (gene 4283)
The experiment in a line: BSK_CASM3C_MIG: BioMAP Diversity Plus: CASM3C Assay for Monokine induced gamma interferon (MIG) Biomarker Activity (AID 2283048).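 Also: MIG protein level measured by ELISA.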 The note with it: primary human coronary artery smooth muscle cells; actives raise or lower the signal.

Read-out in experiment [8]: serum amyloid A (SAA), SAA1 (gene 6288)
The experiment in a line: BSK_CASM3C_SAA: BioMAP Diversity Plus: CASM3C Assay for serum amyloid A (SAA) Biomarker Activity (AID 2283049).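 Also: SAA protein level quantified by ELISA.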 The note with it: primary human coronary artery smooth muscle cells; actives raise or lower the signal.

Experiment [9] in a line: BSK_CASM3C_SRB: Viability Assessment in the BioMAP Diversity Plus: CASM3C Assay (AID 2283050).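 Also: total protein by SRB staining as cytotoxicity measure in parallel cultures; cells exposed to compound for 24 h.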 The following applies: primary human coronary artery smooth muscle cells.
Read-out in experiment [10]: Thrombomodulin, THBD (gene 7056)
Nature of the experiment: BSK_CASM3C_Thrombomodulin: BioMAP Diversity Plus: CASM3C Assay for Thrombomodulin Biomarker Activity (AID 2283051).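 Also: thrombomodulin protein level measured by ELISA 24 h after dosing.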 The note with it: primary human coronary artery smooth muscle cells; actives raise or lower the signal.

Read-out in experiment [11]: Tissue Factor, F3 (gene 2152)
Nature of the experiment: BSK_CASM3C_TissueFactor: BioMAP Diversity Plus: CASM3C Assay for Tissue Factor Biomarker Activity (AID 2283052).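 Also: cell surface tissue factor protein level read by ELISA.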 The note with it: primary human coronary artery smooth muscle cells; actives raise or lower the signal.

Read-out in experiment [12]: Interferon-gamma inducible Protein 10 (IP10), CXCL10 (gene 3627)
Nature of the experiment: BSK_hDFCGF_IP10: BioMAP Diversity Plus: hDFCGF Assay for Interferon-gamma inducible Protein 10 (IP10) Biomarker Activity (AID 2283053). The note with it: primary human foreskin fibroblasts; actives raise or lower the signal. An outline of the steps: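 ELISA read-out of IP-10 (CXCL10) from primary human skin fibroblasts, 24 h after compound addition. Gain or loss of signal versus DMSO baseline, bidirectional curve fitting.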

Read-out in experiment [13]: Urokinase-type plasminogen activator receptor (uPAR), PLAUR (gene 5329)
Nature of the experiment: BSK_CASM3C_uPAR: BioMAP Diversity Plus: CASM3C Assay for Urokinase-type plasminogen activator receptor (uPAR) Biomarker Activity (AID 2283054).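 Also: cell-surface uPAR protein level quantified by ELISA.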 The note with it: primary human coronary artery smooth muscle cells; actives raise or lower the signal.

Read-out in experiment [14]: Vascular cell adhesion molecule 1 (VCAM1), VCAM1 (gene 7412)
Nature of the experiment: BSK_CASM3C_VCAM1: BioMAP Diversity Plus: CASM3C Assay for Vascular cell adhesion molecule 1 (VCAM1) Biomarker Activity (AID 2283055).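 Also: VCAM-1 protein level quantified by ELISA on the cells.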 The following applies: primary human coronary artery smooth muscle cells; actives raise or lower the signal.

Read-out in experiment [15]: Collagen III, COL3A1 (gene 1281)
The experiment in a line: BSK_hDFCGF_CollagenIII: BioMAP Diversity Plus: hDFCGF Assay for Collagen III Biomarker Activity (AID 2283056). The following applies: primary human foreskin fibroblasts; actives raise or lower the signal. An outline of the steps:
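Human foreskin primary fibroblasts were exposed to test chemicals for 24 h, after which collagen III was quantified by ELISA. Activity was fitted bidirectionally against DMSO as negative control and baseline.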

Read-out in experiment [16]: Epidermal growth factor receptor (EGFR), EGFR (gene 1956)
Nature of the experiment: BSK_hDFCGF_EGFR: BioMAP Diversity Plus: hDFCGF Assay for Epidermal growth factor receptor (EGFR) Biomarker Activity (AID 2283057). The note with it: primary human foreskin fibroblasts; actives raise or lower the signal. The method, boiled down: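 ELISA readout of EGFR on human dermal fibroblasts (primary foreskin cells), 24 h post-dosing; bidirectional curve fit vs DMSO baseline, gain or loss of signal scored.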

Read-out in experiment [17]: Interleukin-8 (IL8), CXCL8 (gene 3576)
Nature of the experiment: BSK_hDFCGF_IL8: BioMAP Diversity Plus: hDFCGF Assay for Interleukin-8 (IL8) Biomarker Activity (AID 2283058). The following applies: primary human foreskin fibroblasts; actives raise or lower the signal. The method, boiled down:
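hDFCGF human dermal fibroblasts; 24 h chemical exposure; IL-8 by ELISA; bidirectional curve fit vs DMSO baseline; gain or loss of signal scored.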

A short description of experiment [18]: BSK_hDFCGF_Proliferation: Cell Proliferation Assessment in the BioMAP Diversity Plus: hDFCGF Assay (AID 2283059).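 Also: curves fitted for both rise and fall of signal versus DMSO baseline.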 The following applies: primary human foreskin fibroblasts. An outline of the steps:
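Steps: dose primary human dermal fibroblasts (foreskin); […] fix in 10% TCA; stain with 0.1% SRB; read 560 nm; fit gain or loss of signal against DMSO.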

Read-out in experiment [19]: Macrophage colony-stimulating factor (MCSF), CSF1 (gene 1435)
Nature of the experiment: BSK_hDFCGF_MCSF: BioMAP Diversity Plus: hDFCGF Assay for Macrophage colony-stimulating factor (MCSF) Biomarker Activity (AID 2283060). The following applies: primary human foreskin fibroblasts; actives raise or lower the signal. The method, boiled down:
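Human foreskin primary fibroblasts were treated with test chemical for 24 h, and M-CSF was then measured by ELISA. Data were fitted bidirectionally against DMSO as the negative control and activity baseline.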

Experiment [20] can be described thus: BSK_hDFCGF_SRB: Viability Assessment in the BioMAP Diversity Plus: hDFCGF Assay (AID 2283061).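 Also: cells exposed to compound for 24 h before the read.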 The following applies: primary human foreskin fibroblasts. The method, boiled down:
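Human foreskin primary fibroblasts were treated with compound and assessed 24 h after dosing. Total protein was measured by sulforhodamine B staining (0.1% SRB after 10% TCA fixation, 560 nm read) as a cytotoxicity marker, with bidirectional fitting against DMSO baseline.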

Molecules are shown by their SMILES. Activity calls are given as the source filed them. The calls were made as follows: active = hit-call score of the fitted dose curve at least 0.9, where 1 is the maximum; inactive = score below 0.9.

Consider five compounds from PubChem BioAssay (EPA / NIEHS).

As for `Oc1ccc2ccccc2c1`, the result in [1], in experiment [2], in [3], in [4], in experiment [5] and in [6] was inactive. For the same compound, the result in [7], in experiment [8], in experiment [9], in [10], in [11] and in [12] was inactive. Also, the result in experiment [13], in [14], in experiment [15], in experiment [16], in experiment [17] and in [18] was inactive. Moreover, the result in [19] and in experiment [20] was inactive.
The term AC50 denotes the concentration giving half of the maximal activity seen. Regarding `CCOC(=O)O[C@H](C)OC(=O)c1ccc2c(c1)cc(C(=O)NC1CCN(C(C)C)CC1)n2Cc1cc(-c2ccc(Cl)s2)on1`, the AC50 was 8.81 µM (active) in experiment [1]; 5.85 µM (active) in experiment [2]; 5.13 µM (active) in [3]; 7.49 µM (active) in experiment [5]; 2.41 µM (active) in [6]; 9.34 µM (active) in experiment [7]. The AC50 was 6.05 µM (active) in [8]; 6.15 µM (active) in experiment [9]; 9.19 µM (active) in experiment [10]; 7.43 µM (active) in experiment [11]; 4.62 µM (active) in [12]; 6.27 µM (active) in experiment [13]. For the same compound, the AC50 is 10.3 µM (active) in [14]; 4.13 µM (active) in experiment [15]; 4.85 µM (active) in [16]; 6.12 µM (active) in experiment [17]; 1.72 µM (active) in [18]; 5.16 µM (active) in experiment [19]. For the same compound, the AC50 in experiment [20] was 4.96 µM (active). In addition, in experiment [4], the result was inactive.
Consider `C[C@]12CC[C@@H]3c4ccc(O)cc4CC[C@H]3[C@@H]1CCC2=O`, for which the outcome in experiment [1], in [2], in [3], in experiment [4], in experiment [5] and in [6] was inactive. Moreover, the result in experiment [7], in experiment [8], in experiment [9], in [10], in [11] and in experiment [12] was inactive. The result in experiment [13], in [14], in [15], in experiment [16], in experiment [17] and in experiment [19] was inactive. Further, the result in [20] was inactive. The AC50 in experiment [18] was 17.6 µM (active).
With `CCCCCCCCN(C)CCCCCCCC`, the outcome in experiment [1], in [2], in experiment [3], in experiment [4], in [5] and in experiment [6] was inactive. Besides, the result in experiment [7], in [8], in [9], in [10], in experiment [11] and in experiment [12] was inactive. Besides, the outcome in experiment [13], in [14], in [15], in experiment [16], in experiment [17] and in experiment [18] was inactive. Moreover, the outcome in experiment [19] and in experiment [20] was inactive.
Turning to `O=C1c2ccccc2C(=O)N1CCc1noc(-c2ccc(CN3CCCCCC3)s2)n1`, the result in [1], in [2], in [3], in experiment [5], in experiment [6] and in experiment [7] was inactive. The result in experiment [8], in experiment [9], in experiment [10], in experiment [11], in experiment [12] and in [13] was inactive. Moreover, the outcome in experiment [14], in experiment [15], in [16], in experiment [17], in experiment [18] and in experiment [19] was inactive. The result in experiment [20] was inactive. Further, in experiment [4], the AC50 is 27.1 µM (active).
